# PrP UTR inh = inhibition of PrP 5' UTR reporter expression. inhibition, % (no concentration beside the values). AID 488862, 2010. 340,000 compounds, 0.35% hits. cell-based PrP 5' UTR mRNA reporter, plate reader; in the data active = inhibition above about 52%; also: 0 = median of the neutral control wells
# PfHsp40 yeast = rescue of yeast from PfHsp40 toxicity, primary screen, S. cerevisiae, ATP luminescence. AID 504582, 2011. growth rescue, % at 12.5 µM. 340,000 compounds, 0.68% hits. S. cerevisiae expressing PfHsp40, growth rescue; in the data active = growth rescue above about 28%, passing the limit was not always enough; inconclusive = no clear call, values can overlap the other calls;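 also: yeast W303a lacking pdr1 and pdr3 grown in galactose medium; growth measured after three days at 30 °C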
# Yp Topo-I inh = Yersinia pestis topoisomerase I inhibitors, primary screen, biochemical, cleavage product accumulation, plate reader, single point; DNA topoisomerase I (Yersinia pestis CO92); Y. pestis Topo-I cleavage product accumulation; activity, % at 10 µM; 360,000 compounds, 0.064% hits; in the data active = activity above about 50%, passing the limit was not always enough; inconclusive = no clear call, values can overlap the other calls
# BJeLR lethal = MLPCN primary cell-based screen for lethality selective to Ras in HRASV12 cells; BJeLR (HRASV12) viability, CellTiter-Glo ATP luminescence, 48 h; inhibition, % (test concentration not listed); 300,000 compounds, 0.17% hits; in the data active = inhibition above about 50%; inconclusive = no clear call, values can overlap the other calls
# SSB-PriA inh = inhibitors of Klebsiella pneumoniae PriA binding to SSB C-terminal tail, primary screen, biochemical, AlphaScreen; 430,000 compounds, 0.6% hits; AlphaScreen SSBct-PriA binding, biotinylated peptide; inhibition, % at 33 µM; AID 1272365, 2023; PriA–SSB C-terminal tail interaction (Klebsiella pneumoniae); in the data active = inhibition mostly above about 37%, no sharp cut-off; inactive = mostly below about 20%;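 also: plate controls were negative control peptide for no effect and reference peptide for full effect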
# PrPC surface inh = inhibitors of human cell surface prion protein PrPC, primary screen, cell-based, TR-FRET. TR-FRET read-out. 370,000 compounds, 0.43% hits. inhibition, % at 13.8 µM. Major prion protein (Homo sapiens), P04156; in the data active = inhibition above about 24%; also: 0% = median of the test wells and 100% = reference compound wells
# * marks the source's active call; other numbers are inactive results; ? = inconclusive; . = not tested or not shown; + = active, no number; ! = repeats disagree. Compounds with a hit are over-represented: about 1.7% of the library has one in this group of screens.
SMILES,PrP UTR inh,PfHsp40 yeast,Yp Topo-I inh,BJeLR lethal,SSB-PriA inh,PrPC surface inh
CCN1CCN(C(=O)C2CCN(C(=O)Nc3ccccc3)CC2)CC1,-6.7,-0.6,-2.6,.,-1.1,-2.7
CC(C)(C)c1ccc(S(=O)(=O)Nc2ccc(-c3ccc(NS(=O)(=O)c4ccc(C(C)(C)C)cc4)cc3)cc2)cc1,.,.,.,.,-11.0,.
Cc1cccc(OP(=O)(NCc2ccccc2)Oc2cccc(C)c2)c1,-17.9,117.9*,42.3,-4.1,-27.9,13.9
Cc1noc(C)c1S(=O)(=O)N1CC(c2nc(-c3ncccn3)no2)C1,.,.,.,.,-10.0,.
COCCCNC(=S)NNC(=O)c1ccccn1,-3.5,2.0,4.6,-2.5,81.6*,3.2
c1ccc(-c2nc(N3CCOCC3)c3ccccc3n2)nc1,-4.7,-0.4,1.6,-1.9,61.7*,-15.0
O=C(CCl)c1ccc(O)c2ncccc12,.,.,.,.,121.0*,.
NC(=O)CSc1nnc(-c2ccccn2)n1Cc1ccco1,-16.5,-0.8,1.7,-0.5,-3.6,-6.2
O=C(O)c1ccn2c(C(=O)c3ccc(Cl)cc3)c(-c3ccccc3)cc2c1,1.6,71.6*,3.5,-2.0,-4.7,-0.7
Oc1c(Cl)cccc1Cc1cc(Cl)cc(Cl)c1O,-54.4,406.5*,-5.8,.,3.8,-5.4
Cc1cc(Br)cc2cccnc12,.,.,.,.,34.0,.
O=C(c1csc2nc(-c3ccccc3)cn12)N1CCN(c2ccccc2)CC1,.,.,.,.,+,.
COc1cc2[nH]c(=S)nc(NCC3CCCO3)c2cc1OC (stereo not given),-16.8,-1.6,12.2,2.5,-4.8,2.0
CCOC(=O)[C@]12Cc3cc(C)ccc3[C@H]1N(C1CCCCC1)C(=O)c1ccccc12,.,.,.,.,.,38.4*
CCc1nnc(NC(=O)c2ccoc2COc2ccccc2)s1,.,.,.,.,-8.0,.
COc1ccc(-c2cn(CCC(=O)NCc3ccc(C)cc3)c(-c3ccncc3)n2)cc1,-12.9,0.6,13.0,3.4,-3.0,3.0
COc1cc(SC)ccc1C(=O)Nc1ccc(C)cc1,-67.3,146.7*,17.8,.,-14.6,-9.0
CCCCCn1c(NS(=O)(=O)c2ccc(C)cc2)c(S(=O)(=O)c2ccccc2)c2nc3ccccc3nc21,.,.,.,.,51.9,.
CCSc1ccccc1C(=O)Nc1nc2c(Br)cccc2s1,.,.,.,.,-13.0,.
CSc1ccccc1C(=O)NCCn1ccnc1-c1ncccn1,.,.,.,.,97.0*,.
CCCNC(=O)c1ccc2c(=O)c(O)c(-c3ccc(OC)cc3)[nH]c2c1,-24.8,185.3*,-3.6,-5.4,-41.0,.
N#Cc1nc(-c2cccs2)oc1N1CCN(Cc2ccccc2)CC1,0.4,18.1,29.6,-17.8,41.4*,-2.2
O=S(=O)(NCCCN1CCOCC1)c1cccc2cnccc12,.,.,.,.,3.0,.
CCCCCCNC(=O)CC(c1ccccc1)c1cc(Br)ccc1O (stereo not given),-5.4,39.6*,23.2,-6.5,-11.6,10.3
O=[N+]([O-])c1nn(-c2ccc3c(c2)OCCO3)n(O)c1=NC1CCCCCC1,.,4.9,6.8,3.2,54.6*,3.0
SMILES,PrP UTR inh,PfHsp40 yeast,Yp Topo-I inh,BJeLR lethal,SSB-PriA inh,PrPC surface inh
C[C@H]1CCCC=C[C@@H]2C[C@H](O)C[C@H]2[C@H](O)/C=C/C(=O)O1,.,.,.,.,0.4,.
COc1ccc(-c2noc(C3CCN(S(=O)(=O)c4ccc(C)c(C)c4)CC3)n2)cc1OC,.,.,.,.,-9.0,.
CCN1CCN(Cc2ccc(O)c3ncccc23)CC1,.,.,.,.,123.0*,.
CCCOCc1ccc(O)c2ncccc12,-15.9,0.6,1.7,11.1,53.5*,-1.1
O=[N+]([O-])c1cnccc1Nc1cccc(F)c1,-23.7,1.1,5.0,-15.7,9.4,-35.9
CCCCOc1ccc2c(c1)C(=O)c1cc(O)ccc1-2,-39.2,284.1*,-2.5,1.1,23.7,5.6
CCC(=O)Nc1ccc(C(=O)Cn2ncc(Cl)c(Cl)c2=O)cc1,-11.7,0.1,-6.3,-4.8,-0.9,-17.4
N#Cc1nc(-c2ccc(OCc3ccc(Cl)cc3)cc2)oc1N1CCC(C(N)=O)CC1,-23.4,-0.3,2.0,10.4,-4.4,5.5
O=C(Nc1ccn(Cc2c(F)c(F)cc(F)c2F)n1)c1ccc(COc2ccccc2Cl)cc1,17.7,-0.5,-9.4,6.9,-11.3,.
Cc1ccc(C=NNC(=O)c2cc(-c3ccncc3)nc3ccccc23)o1,.,.,.,.,9.2,.
COc1ccc(NC(=O)CSC2=Nc3cccnc3Nc3ccccc32)cc1OC,.,.,.,.,44.0*,.
Cc1c(N2C(=O)c3ccccc3C2(O)c2ccccc2)c(=O)n(-c2ccccc2)n1C (stereo not given),2.0,-1.5,3.1,1.3,-4.3,2.6
COc1ccc(-c2cc3c(=O)n(CC(=O)N4CCN(C)CC4)ncn3n2)cc1,-19.5,0.1,-4.9,-5.6,101.2*,6.1
Cc1ccc(N=Cc2c(C)[nH]n(-c3nc4ccccc4[nH]3)c2=O)cc1,17.3,-7.3,1.6,103.3*,-8.7,3.5
CC1CC(C)CN(C(=O)c2cccc(S(=O)(=O)Nc3cc(C(F)(F)F)ccc3Cl)c2)C1 (stereo not given),-13.8,224.6*,12.5,-2.2,13.3,10.0
Cc1ccc(OCc2nc(C#N)c(N3CCN(Cc4ccccc4)CC3)o2)cc1,-19.9,2.4,29.3,-7.3,-5.8,6.8
Nc1ncnc2c1ncn2[C@@H]1O[C@H](CO)[C@@H](O)[C@H]1O,-18.1,-3.0,7.3,5.6,-8.2,1.2
CCCN1CCN(CCCNC(=O)c2ccc3nc(N4CCCCC4)sc3c2)CC1,-55.2,0.8,2.5,9.6,99.9*,4.0
CCCCNc1c(-c2ccc(SC(C)CC)cc2)nc2ccccn12 (stereo not given),-43.3,209.2*,40.6,10.8,12.2,16.0
C=CCn1c(=O)n2ncnc2c2c3c(sc21)CCCC3,-15.7,0.6,1.8,-4.8,-2.7,.
Cc1ccc(C(=O)c2cc([N+](=O)[O-])ccc2N2CCOCC2)cc1,2.1,-1.8,7.8,4.8,9.1,-0.5
Cc1[nH]c(=O)[nH]c(=O)c1CCC(=O)N1CCc2ccccc21,.,.,.,.,5.0,.
COc1ccc(-c2cnc(SCC(=O)Nc3nc(C)cs3)n2Cc2ccco2)cc1,.,.,.,.,30.0*,.
O=S(=O)(CCOc1ccccc1)Nc1cnn([C@H]2CCOC2)c1,.,.,.,.,-11.0,.
Cc1ccc(Cl)cc1N1CCN(C(=O)CCc2csc(NC(=O)NC3CCCCC3)n2)CC1,.,.,.,.,5.0,.
SMILES,PrP UTR inh,PfHsp40 yeast,Yp Topo-I inh,BJeLR lethal,SSB-PriA inh,PrPC surface inh
CC(CNC(=O)C1CCCCC1)NC(=O)C1CCCCC1 (stereo not given),0.7,80.4*,3.2,7.9,-13.2,-7.2
CCOc1ccc(-c2nc(C#N)c(N3CCN(C)CC3)o2)cc1,5.7,-1.2,4.5,-0.5,-6.3,-1.5
COc1ccccc1Cn1c(=S)[nH]c2ccc(Br)cc2c1=O,-2.6,-0.5,0.8,4.3,-11.0,0.9
COc1cc(C2c3cc4c(cc3OC(Nc3ccc(C(=O)O)cc3)C2C)OCO4)cc(OC)c1OC (stereo not given),36.9,-1.6,5.1,.,-10.8,3.9
O=C(N/N=C/c1cc(Br)ccc1O)c1ccccc1Cl,13.2,465.8*,-10.2,12.4,.,3.3
CCOC(=O)N1CCN(Cc2ccc(O)c3ncccc23)CC1,.,.,.,0.5,87.8*,-0.3
